Reference: the supplement of paper PMC11732987, “Enantioselective OTUD7B fragment discovery through chemoproteomics screening and high-throughput optimisation” (Communications Chemistry, 2025)
A number with no mark means an inactive call.

Tests used:
Assay in all cases: log2 ratio of Biotin-Ahx-Ub-VS probe labelling (fragment/DMSO); higher = less target engagement (more negative = stronger competition), active = hit call of the paper (q ≤ 0.05, log2 ratio ≤ -1)
Conditions in all cases: compound concentration: 200 uM; treatment time: 3 h
[1] = target: UniProt O00507
How it was run: (§1)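 Labelled DUBs from HEK293T lysate were NeutrAvidin-enriched, digested with LysC and trypsin, and run by diaPASEF LC-MS/MS. Before that, each 495 µg sample in Tris/CHAPS/IGEPAL buffer with protease inhibitors was treated in triplicate with fragment at 200 µM or vehicle for 3 h, then with Biotin-Ahx-Ub-VS at 0.5 µM final for 1 h. Values are average log2 ratios of fragment over vehicle by unpaired t-test, based on global-median-normalised Spectronaut label-free quantities from proteins with ≥2 unique peptides.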

[2] = target: UniProt P51784
How it was run: as §1

[3] = target: T1, UniProt Q5T2D3
T1 sequence (whole entry): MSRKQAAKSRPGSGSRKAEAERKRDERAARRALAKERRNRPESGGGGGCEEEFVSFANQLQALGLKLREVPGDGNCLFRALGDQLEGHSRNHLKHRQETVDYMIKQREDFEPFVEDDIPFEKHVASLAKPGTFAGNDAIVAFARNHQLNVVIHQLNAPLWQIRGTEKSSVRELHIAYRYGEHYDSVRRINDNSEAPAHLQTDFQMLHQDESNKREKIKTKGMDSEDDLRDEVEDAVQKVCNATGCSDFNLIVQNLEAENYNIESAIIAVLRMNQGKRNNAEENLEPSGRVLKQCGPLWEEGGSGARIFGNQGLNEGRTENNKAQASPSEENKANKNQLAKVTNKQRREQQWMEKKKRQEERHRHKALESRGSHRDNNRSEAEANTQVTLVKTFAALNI
How it was run: as §1

[4] = target: T2, UniProt Q8TE49
T2 sequence (whole entry): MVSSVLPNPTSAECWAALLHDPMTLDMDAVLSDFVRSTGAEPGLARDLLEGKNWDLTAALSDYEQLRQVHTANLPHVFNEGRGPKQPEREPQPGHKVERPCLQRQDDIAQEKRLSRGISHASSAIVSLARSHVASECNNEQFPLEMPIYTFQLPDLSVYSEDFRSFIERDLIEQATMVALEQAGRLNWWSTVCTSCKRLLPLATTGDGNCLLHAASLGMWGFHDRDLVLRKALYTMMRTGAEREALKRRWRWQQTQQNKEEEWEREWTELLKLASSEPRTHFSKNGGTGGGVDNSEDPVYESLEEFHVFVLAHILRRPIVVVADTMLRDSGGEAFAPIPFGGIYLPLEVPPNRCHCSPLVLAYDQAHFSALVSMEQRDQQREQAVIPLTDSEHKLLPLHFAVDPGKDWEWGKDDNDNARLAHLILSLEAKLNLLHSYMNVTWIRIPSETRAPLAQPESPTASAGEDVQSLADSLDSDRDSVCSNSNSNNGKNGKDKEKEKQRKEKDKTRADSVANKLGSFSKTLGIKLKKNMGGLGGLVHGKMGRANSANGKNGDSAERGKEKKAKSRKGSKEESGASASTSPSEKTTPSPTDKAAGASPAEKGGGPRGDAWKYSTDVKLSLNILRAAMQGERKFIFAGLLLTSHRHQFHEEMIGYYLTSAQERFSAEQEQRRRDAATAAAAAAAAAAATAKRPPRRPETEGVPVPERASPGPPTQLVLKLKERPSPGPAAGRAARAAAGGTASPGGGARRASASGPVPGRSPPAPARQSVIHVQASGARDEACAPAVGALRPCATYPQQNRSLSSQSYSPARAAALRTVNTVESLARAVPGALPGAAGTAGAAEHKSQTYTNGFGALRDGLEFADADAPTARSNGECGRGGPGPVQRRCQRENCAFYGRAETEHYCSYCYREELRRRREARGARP
How it was run: as §1

[5] = target: T3, UniProt Q9P2H5
T3 sequence (whole entry): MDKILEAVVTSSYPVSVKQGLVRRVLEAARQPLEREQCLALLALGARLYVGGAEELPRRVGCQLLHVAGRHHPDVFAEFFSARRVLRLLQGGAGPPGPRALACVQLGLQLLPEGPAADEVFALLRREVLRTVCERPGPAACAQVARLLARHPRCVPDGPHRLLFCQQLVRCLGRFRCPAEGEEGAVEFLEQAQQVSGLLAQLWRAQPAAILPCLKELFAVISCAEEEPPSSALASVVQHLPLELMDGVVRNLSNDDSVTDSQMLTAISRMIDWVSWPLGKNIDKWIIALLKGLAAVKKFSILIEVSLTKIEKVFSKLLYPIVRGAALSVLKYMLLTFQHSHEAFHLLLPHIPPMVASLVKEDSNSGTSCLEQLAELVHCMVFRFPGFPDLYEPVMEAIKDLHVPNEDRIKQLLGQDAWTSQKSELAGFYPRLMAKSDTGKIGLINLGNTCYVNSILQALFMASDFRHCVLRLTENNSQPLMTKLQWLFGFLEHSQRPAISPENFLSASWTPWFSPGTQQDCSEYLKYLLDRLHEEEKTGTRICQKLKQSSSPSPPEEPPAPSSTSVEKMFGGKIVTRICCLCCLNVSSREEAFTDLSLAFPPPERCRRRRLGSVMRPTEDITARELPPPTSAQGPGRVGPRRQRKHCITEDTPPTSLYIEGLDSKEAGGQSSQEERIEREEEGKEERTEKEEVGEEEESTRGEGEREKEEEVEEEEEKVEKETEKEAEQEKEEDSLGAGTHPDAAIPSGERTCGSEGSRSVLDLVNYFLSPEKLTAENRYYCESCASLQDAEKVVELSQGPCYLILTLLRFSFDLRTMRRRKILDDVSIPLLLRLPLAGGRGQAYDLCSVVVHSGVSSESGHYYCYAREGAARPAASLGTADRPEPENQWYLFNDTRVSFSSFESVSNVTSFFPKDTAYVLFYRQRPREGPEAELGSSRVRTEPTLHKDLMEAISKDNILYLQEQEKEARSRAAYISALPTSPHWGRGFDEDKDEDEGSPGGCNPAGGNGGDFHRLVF
How it was run: as §1

[6] = target: T4, UniProt Q9UGI0
T4 sequence (whole entry): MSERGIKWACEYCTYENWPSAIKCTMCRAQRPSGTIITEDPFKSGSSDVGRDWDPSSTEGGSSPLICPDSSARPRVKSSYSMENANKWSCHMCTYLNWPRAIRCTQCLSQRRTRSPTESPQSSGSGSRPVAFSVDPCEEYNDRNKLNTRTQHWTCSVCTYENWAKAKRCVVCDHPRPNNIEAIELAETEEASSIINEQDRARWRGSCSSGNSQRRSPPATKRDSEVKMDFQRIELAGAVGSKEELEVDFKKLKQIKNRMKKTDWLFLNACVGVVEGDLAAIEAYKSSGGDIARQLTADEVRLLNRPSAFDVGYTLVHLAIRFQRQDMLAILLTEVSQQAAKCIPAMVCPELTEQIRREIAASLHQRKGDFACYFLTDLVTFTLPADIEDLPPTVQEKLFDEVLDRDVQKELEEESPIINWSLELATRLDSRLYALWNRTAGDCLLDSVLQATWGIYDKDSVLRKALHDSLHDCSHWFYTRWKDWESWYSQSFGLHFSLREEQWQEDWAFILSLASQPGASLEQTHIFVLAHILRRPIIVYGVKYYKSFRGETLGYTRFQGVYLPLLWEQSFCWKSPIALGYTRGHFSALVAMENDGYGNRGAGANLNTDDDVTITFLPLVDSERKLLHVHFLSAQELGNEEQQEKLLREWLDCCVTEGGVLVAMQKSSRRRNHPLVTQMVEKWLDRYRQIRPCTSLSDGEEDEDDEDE
How it was run: as §1

[7] = target: T5, YOD1 (UniProt Q5VVQ6)
T5 sequence (whole entry): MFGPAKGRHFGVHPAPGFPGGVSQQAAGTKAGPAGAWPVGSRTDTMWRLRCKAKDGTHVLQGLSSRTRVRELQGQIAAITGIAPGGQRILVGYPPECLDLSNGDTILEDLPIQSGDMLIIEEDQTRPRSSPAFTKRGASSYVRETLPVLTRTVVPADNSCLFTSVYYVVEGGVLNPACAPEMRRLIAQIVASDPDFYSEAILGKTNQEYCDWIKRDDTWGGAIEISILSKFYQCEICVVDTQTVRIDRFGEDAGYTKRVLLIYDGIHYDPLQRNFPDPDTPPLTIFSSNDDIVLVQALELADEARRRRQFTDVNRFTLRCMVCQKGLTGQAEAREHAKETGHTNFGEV
How it was run: as §1

Sequence of UniProt O00507 (O00507 whole entry, the tested form may be a part): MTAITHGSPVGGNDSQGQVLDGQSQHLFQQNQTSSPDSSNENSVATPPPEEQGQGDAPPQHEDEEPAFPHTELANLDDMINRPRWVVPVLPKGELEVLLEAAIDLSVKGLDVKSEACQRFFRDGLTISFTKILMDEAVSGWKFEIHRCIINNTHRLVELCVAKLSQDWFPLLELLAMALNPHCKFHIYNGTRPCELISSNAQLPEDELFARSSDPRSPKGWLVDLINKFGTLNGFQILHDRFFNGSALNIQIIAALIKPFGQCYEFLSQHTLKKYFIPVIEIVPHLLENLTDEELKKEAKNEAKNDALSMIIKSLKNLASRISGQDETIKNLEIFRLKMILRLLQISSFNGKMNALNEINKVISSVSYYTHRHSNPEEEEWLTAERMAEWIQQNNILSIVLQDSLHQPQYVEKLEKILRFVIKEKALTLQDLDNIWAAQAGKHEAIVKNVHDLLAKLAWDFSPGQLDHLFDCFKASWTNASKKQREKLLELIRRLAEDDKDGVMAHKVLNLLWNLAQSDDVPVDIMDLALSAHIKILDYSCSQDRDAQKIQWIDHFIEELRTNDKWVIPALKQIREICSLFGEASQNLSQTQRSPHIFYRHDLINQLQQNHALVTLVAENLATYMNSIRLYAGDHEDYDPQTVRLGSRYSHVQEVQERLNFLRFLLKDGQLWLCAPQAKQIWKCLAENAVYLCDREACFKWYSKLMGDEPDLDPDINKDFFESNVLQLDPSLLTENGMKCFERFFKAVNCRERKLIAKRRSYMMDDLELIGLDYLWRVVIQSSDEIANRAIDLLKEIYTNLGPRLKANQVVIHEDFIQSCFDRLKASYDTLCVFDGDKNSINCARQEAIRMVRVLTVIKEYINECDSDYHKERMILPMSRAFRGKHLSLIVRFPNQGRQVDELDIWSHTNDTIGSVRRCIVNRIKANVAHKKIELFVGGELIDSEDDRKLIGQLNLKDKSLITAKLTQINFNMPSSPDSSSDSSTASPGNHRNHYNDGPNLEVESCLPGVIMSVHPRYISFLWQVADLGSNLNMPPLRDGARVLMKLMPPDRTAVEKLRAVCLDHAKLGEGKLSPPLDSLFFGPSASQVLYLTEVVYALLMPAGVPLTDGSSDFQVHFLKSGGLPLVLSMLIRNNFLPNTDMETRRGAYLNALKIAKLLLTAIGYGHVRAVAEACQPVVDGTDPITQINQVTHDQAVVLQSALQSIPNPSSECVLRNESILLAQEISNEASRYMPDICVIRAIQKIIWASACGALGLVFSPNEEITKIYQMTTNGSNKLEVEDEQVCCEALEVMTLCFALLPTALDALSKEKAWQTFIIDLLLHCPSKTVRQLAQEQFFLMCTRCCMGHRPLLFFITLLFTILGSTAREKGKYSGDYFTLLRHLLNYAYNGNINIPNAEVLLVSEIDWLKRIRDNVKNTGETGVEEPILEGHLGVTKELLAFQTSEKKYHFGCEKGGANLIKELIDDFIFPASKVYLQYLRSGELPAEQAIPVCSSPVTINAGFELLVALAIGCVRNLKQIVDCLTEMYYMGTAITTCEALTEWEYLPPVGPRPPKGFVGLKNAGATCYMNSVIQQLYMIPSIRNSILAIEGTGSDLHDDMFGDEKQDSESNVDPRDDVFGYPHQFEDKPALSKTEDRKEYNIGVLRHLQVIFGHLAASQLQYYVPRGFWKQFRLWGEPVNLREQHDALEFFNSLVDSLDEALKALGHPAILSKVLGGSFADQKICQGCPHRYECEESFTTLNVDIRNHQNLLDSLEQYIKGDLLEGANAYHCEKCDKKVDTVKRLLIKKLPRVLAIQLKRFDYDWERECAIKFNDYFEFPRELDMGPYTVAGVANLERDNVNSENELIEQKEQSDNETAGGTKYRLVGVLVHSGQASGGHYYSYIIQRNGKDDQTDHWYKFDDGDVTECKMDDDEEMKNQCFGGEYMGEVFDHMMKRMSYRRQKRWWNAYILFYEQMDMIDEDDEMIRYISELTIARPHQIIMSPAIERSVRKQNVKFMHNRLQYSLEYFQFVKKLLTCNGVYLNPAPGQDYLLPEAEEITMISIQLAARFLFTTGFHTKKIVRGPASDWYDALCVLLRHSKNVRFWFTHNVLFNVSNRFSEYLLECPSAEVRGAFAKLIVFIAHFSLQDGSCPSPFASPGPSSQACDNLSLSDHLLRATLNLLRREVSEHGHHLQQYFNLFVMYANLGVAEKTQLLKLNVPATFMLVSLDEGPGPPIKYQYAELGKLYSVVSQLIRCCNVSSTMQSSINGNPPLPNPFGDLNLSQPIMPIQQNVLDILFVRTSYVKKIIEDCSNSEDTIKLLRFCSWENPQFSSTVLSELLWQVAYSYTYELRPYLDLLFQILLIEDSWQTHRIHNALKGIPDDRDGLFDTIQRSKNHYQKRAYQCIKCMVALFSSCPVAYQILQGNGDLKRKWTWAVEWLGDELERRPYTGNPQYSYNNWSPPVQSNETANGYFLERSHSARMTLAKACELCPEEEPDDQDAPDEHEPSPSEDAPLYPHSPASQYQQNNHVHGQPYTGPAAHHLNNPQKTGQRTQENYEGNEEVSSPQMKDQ
Sequence of UniProt P51784 (P51784 whole entry): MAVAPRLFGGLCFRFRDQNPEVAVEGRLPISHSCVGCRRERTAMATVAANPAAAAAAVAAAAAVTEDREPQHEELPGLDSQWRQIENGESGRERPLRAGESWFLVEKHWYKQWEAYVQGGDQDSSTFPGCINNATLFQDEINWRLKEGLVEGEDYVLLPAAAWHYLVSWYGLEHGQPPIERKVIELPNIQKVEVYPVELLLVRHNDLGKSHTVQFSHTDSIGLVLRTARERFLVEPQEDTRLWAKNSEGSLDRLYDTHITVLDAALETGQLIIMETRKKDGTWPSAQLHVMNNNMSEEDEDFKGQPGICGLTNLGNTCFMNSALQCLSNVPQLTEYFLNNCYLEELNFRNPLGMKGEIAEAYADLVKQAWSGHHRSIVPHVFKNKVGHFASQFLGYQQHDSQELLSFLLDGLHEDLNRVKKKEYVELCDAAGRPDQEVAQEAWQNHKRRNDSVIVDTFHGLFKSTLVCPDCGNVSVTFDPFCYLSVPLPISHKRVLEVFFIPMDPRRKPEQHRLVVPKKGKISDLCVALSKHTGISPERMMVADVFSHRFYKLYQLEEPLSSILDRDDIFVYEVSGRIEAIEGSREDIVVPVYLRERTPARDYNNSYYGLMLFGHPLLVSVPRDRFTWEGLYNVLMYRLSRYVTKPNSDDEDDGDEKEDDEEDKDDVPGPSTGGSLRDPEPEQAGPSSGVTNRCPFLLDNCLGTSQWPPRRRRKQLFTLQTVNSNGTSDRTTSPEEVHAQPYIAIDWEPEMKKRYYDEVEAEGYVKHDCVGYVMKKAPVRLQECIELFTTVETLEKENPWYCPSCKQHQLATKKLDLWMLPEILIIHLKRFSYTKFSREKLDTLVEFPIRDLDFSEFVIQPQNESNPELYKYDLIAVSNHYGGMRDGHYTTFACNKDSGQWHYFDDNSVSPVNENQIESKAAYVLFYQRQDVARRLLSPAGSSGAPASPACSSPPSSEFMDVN

| SMILES | log2 ratio of Biotin-Ahx-Ub-VS probe labelling [1] | log2 ratio of Biotin-Ahx-Ub-VS probe labelling [2] | log2 ratio of Biotin-Ahx-Ub-VS probe labelling [3] | log2 ratio of Biotin-Ahx-Ub-VS probe labelling [4] | log2 ratio of Biotin-Ahx-Ub-VS probe labelling [5] | log2 ratio of Biotin-Ahx-Ub-VS probe labelling [6] | log2 ratio of Biotin-Ahx-Ub-VS probe labelling [7] |
| --- | --- | --- | --- | --- | --- | --- | --- |
| O=C(CCl)Nc1cccc(C(=O)N2CCSCC2)c1 | -0.587 | -0.172 | -0.17 | -0.399 | 0.0593 | -0.309 | -0.58 |
| CS(=O)(=O)N1CCCN(C(=O)CCl)CC1 | 0.0618 | -0.0587 | -0.154 | -0.261 | -0.224 | -0.469 | 0.146 |
| Cc1cccc(NC(=O)CCl)c1C | -0.281 | -0.431 | -0.156 | -0.703 | -0.325 | -0.414 | -0.291 |
| N#Cc1ccc(CNC(=O)CCl)cc1 | -0.0509 | -0.059 | -0.00706 | -0.236 | -0.0879 | -0.592 | -0.136 |
| O=C(CCl)NC1CCN(C(=O)C2CCCCC2)CC1 | -0.257 | 0.122 | 0.0478 | -0.283 | 0.125 | -0.0541 | -0.0714 |
| Cl.Cn1nc2c(c1CNC(=O)CCl)CCCC2 | 0.0971 | 0.0528 | -0.274 | -0.529 | -0.23 | -0.319 | -0.144 |
| CC(NC(=O)CCl)c1csc(-c2ccccc2)n1.Cl (configuration not stated) | -0.472 | -0.138 | -0.671 | -1.08 (active) | -0.482 | -0.494 | -0.459 |
| CCN(C(=O)CCl)C1CCS(=O)(=O)C1 (configuration not stated) | 0.545 | -0.0519 | 0.00795 | -0.222 | -0.211 | -0.289 | 0.133 |
| O=C(CCl)N1CCC(c2noc3cc(F)ccc23)CC1 | -0.609 | 0.00105 | -0.212 | -0.807 | -0.0991 | -1.02 (active) | -0.0109 |
| Cc1nc(CN2CCN(C(=O)CCl)CC2)cs1 | -0.246 | -0.106 | -0.213 | -0.382 | -0.401 | -0.214 | -0.111 |
| Cl.O=C(CCl)NCc1cc2c(nc1O)CCCC2 | -0.0624 | 0.0791 | -0.333 | -0.515 | -0.244 | -0.421 | -0.158 |
| Cl.O=C(CCl)N1CCN(Cc2ccccc2)CC1 | -0.496 | 0.0203 | -0.213 | -0.391 | 0.0502 | -0.536 | -0.381 |
| O=C(CCl)N1CCOC(CCc2ccccc2)C1 (configuration not stated) | -0.798 | -0.097 | -0.306 | -0.84 | -0.236 | -0.876 | -0.418 |
| NS(=O)(=O)c1ccc(Cl)c(NC(=O)CCl)c1 | -0.168 | 0.0886 | -0.424 | -1.53 (active) | -0.0565 | -0.791 | -0.361 |
| Cl.O=C(CCl)N1CCCC(c2ncc[nH]2)C1 (configuration not stated) | 0.0496 | 0.000136 | -0.124 | -0.0422 | 0.113 | -0.517 | -0.0255 |
| Cc1ccc(-c2nnc(C)[nH]2)c(NC(=O)CCl)c1 | -0.0161 | 0.126 | -0.148 | -0.185 | 0.245 | -0.97 | -0.102 |
| Cc1nc(-c2cccc(NC(=O)CCl)c2)cs1 | -0.692 | -0.269 | -0.317 | -0.655 | -0.193 | -1.43 (active) | -0.369 |
| O=C(CCl)Nc1ccc2c(c1)OC(F)(F)O2 | -0.0305 | 0.0816 | -0.375 | -0.815 | -0.115 | -0.637 | -0.0381 |
| Cc1ccc(CNC(=O)CCl)nc1C.Cl | -0.661 | 0.353 | -0.0639 | -0.343 | 0.102 | -0.161 | -0.259 |
| Cl.O=C(CCl)N1CC(c2ccc(Br)cn2)C1 | -0.573 | -0.0636 | -0.282 | -0.974 | -0.175 | -0.897 | -0.229 |
| O=C(CCl)N1CC2(CCOCC2)C1 | -0.0593 | 0.164 | -0.249 | -0.469 | -0.109 | -0.328 | -0.131 |
| CC(NC(=O)CCl)c1cccc2ccccc12 (configuration not stated) | 0.0439 | -0.0702 | -0.196 | -1.06 (active) | -0.463 | -0.905 | 0.0311 |
| CN(CCC(O)c1ccc(Br)cc1)C(=O)CCl (configuration not stated) | -0.198 | -0.124 | -0.111 | -1.29 (active) | -0.328 | -0.555 | 0.00847 |
| CC1(NC(=O)CCl)CCS(=O)(=O)C1 (configuration not stated) | -0.402 | -0.612 | -0.858 | -1.44 (active) | -0.61 | -0.698 | -0.754 |
| O=C(CCl)NCc1cccc(F)c1 | 0.176 | -0.104 | -0.0819 | -0.349 | 0.0328 | -0.684 | -0.0324 |
| Cc1c(C#N)c(NC(=O)CCl)n(Cc2ccco2)c1C | -0.255 | -0.349 | -0.169 | -2.48 (active) | -0.304 | -0.313 | -0.0342 |
